Bioassay records deposited in PubChem by National Center for Advancing Translational Sciences (NCATS).
gsp antag – antagonizes gsp, the McCune-Albright syndrome mutation; gsp-mutant cells, cAMP HTRF, 30 min; Potency, µM (doses to about 76.9 µM), without a hit: top-dose activity change, negative = inhibition, usual class: inhibitors; actives 0.4% (n = 340,000); calls by dose curve; cell line not stated here;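 note: intracellular cAMP measured with PDE inhibitor Ro 20-1724 present during compound exposure; potency is the fitted concentration of half-maximal effect; % is set by controls: 0 for no effect and ±100 for the full control effect; nearly all actives have a fitted effect of over 65% in size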
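Cells in G418 medium, seeded 16-24 h, 37C; buffer exchange to DPBS + 1 mM CaCl2, 0.5 mM MgCl2, 0.05% BSA; cpds in DMSO + […] (300 uM stock), 30 min 37C; HTRF cAMP detection.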
RXFP1 agonist – activates the human relaxin receptor RXFP1; HEK293T-RXFP1 cAMP TR-FRET, 30 min; response scale: percent of porcine relaxin response, buffer zero; Potency, µM (top dose mostly 57.5 µM), for inactives: top-dose activation, hits mostly activators; actives 0.3% (n = 370,000); Q9HBX9; AID 2676; note: potency is the fitted concentration of half-maximal effect; % is set by controls: 0 for no effect and ±100 for the full control effect; nearly all actives have a fitted effect of over 60% in size
Target sequence (Q9HBX9 whole entry, looked up): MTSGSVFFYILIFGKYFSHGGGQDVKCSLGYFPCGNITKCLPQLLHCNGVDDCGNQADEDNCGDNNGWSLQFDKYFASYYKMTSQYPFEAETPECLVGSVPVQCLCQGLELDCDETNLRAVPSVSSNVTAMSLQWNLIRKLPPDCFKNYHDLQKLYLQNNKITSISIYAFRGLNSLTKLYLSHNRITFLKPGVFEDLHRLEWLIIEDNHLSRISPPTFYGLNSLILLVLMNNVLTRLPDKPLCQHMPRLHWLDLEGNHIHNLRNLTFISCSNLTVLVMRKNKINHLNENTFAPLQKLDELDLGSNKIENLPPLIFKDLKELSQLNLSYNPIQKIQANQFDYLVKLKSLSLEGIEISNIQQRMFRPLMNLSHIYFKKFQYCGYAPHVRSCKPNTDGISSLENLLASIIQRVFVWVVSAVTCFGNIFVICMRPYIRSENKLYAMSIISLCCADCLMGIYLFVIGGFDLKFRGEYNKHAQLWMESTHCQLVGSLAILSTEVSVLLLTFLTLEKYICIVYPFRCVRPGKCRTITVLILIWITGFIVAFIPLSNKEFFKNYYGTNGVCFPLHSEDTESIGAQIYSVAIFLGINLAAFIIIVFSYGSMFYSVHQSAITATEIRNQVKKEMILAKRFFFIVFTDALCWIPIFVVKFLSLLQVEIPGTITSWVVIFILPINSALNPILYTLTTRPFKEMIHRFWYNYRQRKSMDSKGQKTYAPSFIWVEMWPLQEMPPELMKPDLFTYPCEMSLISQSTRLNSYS
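cAMP rise read by TR-FRET after 30 min, 37C compound exposure (up to 58 uM) in RXFP1-transfected HEK293 cells with Ro 20174 present. EC50 from Hill-equation fits, with 29 nM porcine relaxin as 100% and buffer as basal.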
RXFP1 antag – blocks the human relaxin receptor RXFP1; actives 0.59% (n = 350,000); AID 1259400; HEK293-RXFP1, relaxin-stimulated cAMP HTRF, 30 min; stronger effect = lower value; activity change, negative = inhibition, % at 57.5 µM;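 active = activity change of -60% or lower, but not beyond a set lower limit; inconclusive = change between -60% and -40%, or beyond the set limit; inactive = change above -40%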; note: % is set by controls: 0 for no effect and ±100 for the full control effect
MmCpn inh – inhibitors of Methanococcus maripaludis chaperonin TRiC (MmCpn); purified Mm-Cpn ATPase, ADP Transcreener TR-FRET; Potency, µM (highest dose often 76.9 µM), for inactives: at the highest dose activity, negative = inhibition, most hits filed as inhibitors; AID 504842; actives 0.031% (n = 330,000); note: potency is the fitted concentration of half-maximal effect; % is set by controls: 0 for no effect and ±100 for the full control effect; nearly all actives have a fitted effect of over 80% in size
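ATPase read-out: TR-FRET ADP immunoassay (anti-ADP Eu cryptate vs ADP-d2), ex 320 nm, em 590/665 nm; signal drops as ADP forms. Enzyme 25 nM, ATP 10 uM, 30 min at 37°C after 10 min compound preincubation.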
gsp ag – activates gsp, the McCune-Albright syndrome mutation. gsp mutant cells, cAMP HTRF, 30 min. Potency, µM (series often up to 76.9 µM), without a hit: top-dose activation (cAMP increase), usual class: activators. actives 0.13% (n = 340,000); active = well fitted activation curve with a large enough effect; inconclusive = small, poorly fitted or top-dose-only effect, or another doubt; inactive = no such curve, though single readings can be large or run the other way; cell line not stated here;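 note: phosphodiesterase inhibitor Ro 20-1724 added with compounds to block cAMP breakdown; potency is the fitted concentration of half-maximal effect; nearly all actives have a fitted effect of over 60% in size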
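Cells stably selected in G418 were plated at 2000/well, grown 16-24 hr, then given compounds in DMSO with the PDE inhibitor […] (300 uM solution added) for 30 min at 37C; cAMP was read by HTRF.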
CCT modulator – cytosolic chaperonin activity modulation | actives 0.3% (n = 360,000) | purified chaperonin ATPase assay, HTRF ADP detection, 30 min | activity change, % (no concentration beside the values), hits read low; in the data active = activity change below about -30%; note: % is set by controls: 0 for no effect and ±100 for the full control effect
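ATPase activity: ADP formed was measured by HTRF Transcreener (665/615 nm ratio) after 30 min at 37 deg C with 10 uM ATP. Compounds screened at one 76 uM concentration against 40 or 20 nM TRiC in Tris pH 7.4/KCl/MgCl2/DTT buffer.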
Starred values were filed as active, the others as inactive; [ ] = another dose, or the depositor's remark. This is a sample that favours compounds with a hit; in the whole collection about 1.2% have one here. Unless noted, calls come from the whole dose curve; as a rule, active = well fitted curve in the direction sought with a large enough effect; inconclusive = small, poorly fitted or top-dose-only effect, or another doubt; inactive = no such curve, though single readings can be large; an effect the other way counts as inactive or inconclusive.

What do the screens show for `CCOc1ccc(CCNC(=O)c2cc3c(=O)n(CC)c4ccccc4c3s2)cc1OCC`?
RXFP1 agonist: 12%

What do the screens show for `O=C(NCc1ccccc1F)c1cccs1`?
gsp antag: 6%; RXFP1 agonist: 0%; RXFP1 antag: -2; MmCpn inh: 0%; gsp ag: 4%; CCT modulator: -37*

What do the screens show for `COC(CNC(=O)c1ccc(Cn2c(=S)[nH]c3cc4c(cc3c2=O)OCO4)cc1)OC`?
gsp antag: -9%; RXFP1 agonist: 4%; RXFP1 antag: -98*; MmCpn inh: 2%; gsp ag: -9%; CCT modulator: 1

Results for O=C(NN=C1CCCCCCC1)c1ccccn1 ?
gsp antag: 12%; RXFP1 agonist: 0%; RXFP1 antag: 18; MmCpn inh: 2%; gsp ag: -16%; CCT modulator: -1

Results for CC1=C(C(=O)OC2CCCCCC2)C(c2cccc(Cl)c2)CC(=O)N1 (stereo not given) ?
RXFP1 agonist: 0%

How did O=C(OCc1nc2ccccc2[nH]1)C12CC3CC(CC(C3)C1)C2 do in these assays?
gsp antag: 35µM*; RXFP1 agonist: 2%; RXFP1 antag: 4; MmCpn inh: 3%; gsp ag: 11%; CCT modulator: -1

How did O=C(CCn1c(=O)c2cccn2c2ccc(F)cc21)NCCc1ccc(Cl)cc1 do in these assays?
RXFP1 agonist: -2%; RXFP1 antag: -27

What do the screens show for `COCCNC(=O)c1ccc(Cn2c(=S)[nH]c3cc4c(cc3c2=O)OCO4)cc1`?
gsp antag: -1%; RXFP1 agonist: 3%; RXFP1 antag: -104*; MmCpn inh: 0%; gsp ag: -5%; CCT modulator: -1

What do the screens show for `CC/C=C/C(=O)N1CC2(CC(c3cccc(NC(=O)CC(c4ccccc4)c4ccccc4)c3)=NO2)C[C@@H]1C(N)=O` (stereo not given in full)?
gsp antag: -12%; RXFP1 agonist: 0%; MmCpn inh: 2%; gsp ag: inconclusive; CCT modulator: -33*

How did Cn1c(=S)[nH]c2c(c1=O)C(C)(C)Cc1ccccc1-2 do in these assays?
gsp antag: -2%; RXFP1 agonist: 16µM*; RXFP1 antag: 29; MmCpn inh: inconclusive; gsp ag: 92%[15.4 µM]; CCT modulator: 0

How did CCCN(c1ccccc1CC)S(=O)(=O)c1ccc2c(c1)CC(C)N2C(=O)C1CC1 (stereo not given) do in these assays?
RXFP1 agonist: 0%; RXFP1 antag: -14

How did CN(C)S(=O)(=O)n1cnc([C@@H]2[C@@H]3C(=O)OC[C@@H]3C[C@]23N=CN(Cc2ccccc2)C3=O)c1 do in these assays?
gsp antag: 7%; RXFP1 agonist: 0%; MmCpn inh: -4%; gsp ag: -4%; CCT modulator: -1

Results for O=C(Cc1ccccc1F)Nc1nc(-c2ccc(F)cc2)cs1 ?
gsp antag: -16%; RXFP1 agonist: -1%; RXFP1 antag: -93*; MmCpn inh: 5%; gsp ag: -5%; CCT modulator: 3

What do the screens show for `C/C(=N\O)c1ccc(OCC(=O)N2CCCCC2)cc1`?
RXFP1 antag: -15

How did CCC(C(=O)NCc1ccccc1Cl)n1c(=O)c2cccn2c2ccccc21 (stereo not given) do in these assays?
RXFP1 agonist: 0%; RXFP1 antag: -16

What do the screens show for `CC(C)CCn1c(=O)c2sccc2n2c(CCCC(=O)NC(C)C)nnc12`?
RXFP1 agonist: 1%; RXFP1 antag: 7

Results for Cn1cc(C(=O)[C@@H]2CCc3nc[nH]c3C2)c2ccccc21 ?
RXFP1 antag: 6

How did COc1cccc2sc(N(CCCN(C)C)C(=O)c3ccc(S(=O)(=O)N4CCCc5ccccc54)cc3)nc12 do in these assays?
gsp antag: 16%; RXFP1 agonist: -3%; RXFP1 antag: -88*; MmCpn inh: -1%; gsp ag: inconclusive; CCT modulator: -2

How did O=C(c1cccc(NS(=O)(=O)c2ccccc2)c1)N1CCCC1 do in these assays?
gsp antag: 1%; RXFP1 agonist: 2%; RXFP1 antag: 0; MmCpn inh: 2%; gsp ag: -32%; CCT modulator: 0

What do the screens show for `CCNC(=O)C1CCCN(c2nn3cc(-c4ccc(C)cc4)nc3s2)C1` (stereo not given)?
RXFP1 agonist: -1%; RXFP1 antag: -9

What do the screens show for `Cc1cccc(NC(=O)CN2C(=O)C(c3ccccc3)=NC23CCC(C)CC3)c1` (stereo not given)?
RXFP1 agonist: 0%; RXFP1 antag: -22

Results for CCOC(=O)C1(Cc2ccccc2C(F)(F)F)CCN(C2CCC2)CC1 ?
RXFP1 agonist: 0%; RXFP1 antag: -3; MmCpn inh: 5%; gsp ag: 4%[15.4 µM]; CCT modulator: 0

Results for COc1ccc(OC(=O)c2ccc3nsnc3c2)cc1 ?
gsp antag: 9%; RXFP1 agonist: 2%; RXFP1 antag: -2; MmCpn inh: 1%; gsp ag: 9%; CCT modulator: -48*

Results for CN(C)CCCN(C(=O)c1ccc2c(c1)CCCC2)c1nc2ccc(Cl)cc2s1 ?
gsp antag: 14%; RXFP1 agonist: 1%; RXFP1 antag: -77*; MmCpn inh: -6%; gsp ag: 24%; CCT modulator: -3

How did Cc1[nH]c(=S)c(C#N)c(C)c1CC(=O)c1ccc(Br)cc1 do in these assays?
gsp antag: -14%; RXFP1 agonist: 7%; RXFP1 antag: -70*; MmCpn inh: -2%; gsp ag: -48%; CCT modulator: -2

Results for CCOc1cc2[nH]c(=S)n(Cc3ccc(C(=O)NCCCOC)cc3)c(=O)c2cc1OCC ?
gsp antag: 13%; RXFP1 agonist: inconclusive; RXFP1 antag: -4; MmCpn inh: 5%; gsp ag: 18%; CCT modulator: -3

Results for O=C1OC2(c3ccccc31)c1cc(I)c(O)c(I)c1Oc1c2cc(I)c(O)c1I ?
RXFP1 agonist: -35%; MmCpn inh: 32µM*

What do the screens show for `O=C(c1ccc(S(=O)(=O)Nc2cccc(C(F)(F)F)c2)cc1)N1CCC1`?
gsp antag: -6%; RXFP1 agonist: inconclusive; RXFP1 antag: 21; MmCpn inh: -2%; gsp ag: 10µM*; CCT modulator: 0

Results for CCOC(=O)C1CCN(c2cc3c(cc2NC(=O)c2ccc(Cl)cc2)n(C)c(=O)n3C)CC1 ?
RXFP1 agonist: 4%; RXFP1 antag: -2
